The subject of the first assay is THRa homodimer (NR concentration 90 nM). Kind of assay: PBM binding z-score (relative to random genomic background probes); higher = stronger binding; sequences stand for … in GC…GCGATTGACAGCGTAGAATGAAGG
Summed up: (§1)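 Probes were double-stranded and carried 34-nt variable regions with direct-repeat seeds, single-nucleotide variants, half-site ablations and random human genomic background sequences, printed on custom Agilent 4×180K protein-binding microarrays. Arrays were incubated 1 h with ligand-free nuclear receptor dimers in PBS pH 7.4, 2% milk, 0.02% Triton X-100, 1 mM DTT, 0.2 mg/mL BSA and 0.4 mg/ml salmon testes DNA. Antibodies against each partner (one per run) detected binding, and scanned fluorescence was regression-normalized. Binding z-scores use the random background probes as reference.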
ACTAGCAGGCCACGGGTCACTCAAGATTAGTCCG yielded a PBM binding z-score of 0.298.
CCGACTGGGGCAAAGGTGACCATACTCAGTACGA registered a PBM binding z-score of -0.0809.
Still for that read-out and setting: as for TGAATGAGGCTAAAGATCAGGGAACGTGGCGTCG, the figure is -1.04.
Same read-out and setting: the figure for TCTTGCAGATCAACAGGAGGTTAAGAAAGATCGA is -0.241.
TAGCCTAGGTCACGCGGGCCAGTATAGTGTCGGC: the PBM binding z-score came to 1.61.
Same read-out and setting: as for GATACAGGGTCAAGGCCAGAGTGCGCGTATTGAT, the figure is 1.27; as for TCATAGAGGTAAATGCTAGGTGAAAGTCCGATCT, 0.361.
The same measure, in the same setting: the figure for TCTCGGAGGATACGAAAGGTCAGAGCTCGACATC is 0.363; for ATACCAAGGTGATCGTGAGGTAGTTGATACTAAC it is 0.542.
On to ATCTCTAGGCAAGACTCAGTTCAGTGAAGAACGC, for which the PBM binding z-score was found to be 0.122.
GTACCAAGGTGAGTAGGTCGTTGATGAGTAGGCG yielded a PBM binding z-score of 0.258.
Same read-out and setting: the figure for CCTCGGAGGACAACAGGAGGTCAGAGCGGCCAGA is 1.31; for TCTGGTAGATCAATAGAGGTTAAGAAAGTGCGCT it is -0.138.
Same read-out and setting: as for GCGACTGGGGCAAAGCAGGTTACAATAAGGTTGG, the figure is 0.0569.
On to CCGACTGGGGCATAAGGTTACCACAAGCCAGCCC, for which the PBM binding z-score is 1.37.
The sequence ATATGTAGGTTAAGGGTCATACAGGTTGGTTCGC showed a PBM binding z-score of 1.48.
On the same count and under the same terms, as for ACTATTAGTTGACTAAGGGCAACCGATACGACGC, the figure is 0.967.
As to TCTTGTAGATCAACACGAGGTTAAGAAAGATCGA, the PBM binding z-score worked out at 0.0132.
The same measure, in the same setting: as for TCGAGTAGCTTAGGGGCATTCAGAATGGCGTCGA, the figure is -0.487; as for TCAATGAGGTTATAAGATCAGGGAACGTTGCAAA, 0.0539.
In turn, CCTACTGGGCCACGAAAGGTCATTGTTTCAGTGA returned a PBM binding z-score of 0.739.
Regarding GATACAGGGCCAGCTAGAGGCCAGAGTATGGAAA, the PBM binding z-score was -0.861.
With GCTATTAGTTGAAAGGGCAACCTAATGATTCTCG, the PBM binding z-score was -0.0101.
Still for that read-out and setting: as for ATATGTAGGTTATCGGGTCATTCAGTTTGCGCAT, the figure is 3.19; as for CGTCCAAGGTCAGAGCGGTCAGTGAATGCCGAGT, 1.54.
Sequence TTACCAAGGTGAGCTGAGGTCGTTGTTCCAACTC gave a PBM binding z-score of 2.02.
Consider CCAGCCAGGTGAGAAGGTAACTCAGCCTCGATTA, for which the PBM binding z-score turned out to be 0.306.
The same measure, in the same setting: the figure for CCTAGCAGGCCAATCTGGCTCACTCAAGGCTTGA is -0.709.
The same measure, in the same setting: as for CTTTACGGGTCACTCCAGGTTATAGCATCGGAGT, the figure is 0.775; as for CAAACTCGGTCACGAAAGGTCAAAGTCGAATGAC, 1.09; as for CTCGAAAAGTCGGTTGAGGTGAGTATACGGATAA, 1.15.
CGGCCAAGGTCAGAGAGGTCAGTGAATGCCGAGT: the PBM binding z-score was found to be 2.42.
As to CCTACTGGGCCAAGGTGATTGATCAGTCAAAGCA, the PBM binding z-score is -0.015.
TATACAGGGTCAAAGGCCAGACTACGAATGTCGA showed a PBM binding z-score of 0.88.
On the same count and under the same terms, the figure for ATAATGAGGTTATTAAGATCAGGGAATTGCGGTC is 0.964; for GCTGCTAGGTAAACTGATGGTCAGCTAAAGCTCG it is -0.754.
The same measure, in the same setting: as for AGAATGAGGTTATTAAGACCAGGGAATTGCGGTC, the figure is 0.47; as for ATCTCCAGGTAAGACTCAGTTCAGTGAAGAACGC, 1.32.
The same measure, in the same setting: the figure for CCAGACAGGTGAAAGGTAATTCAGTCTGGTACGC is -0.243; for CTAACTAGGTCAAGAGGTCAAAGTCCGCTTCCCG it is 2.29.

The next assay has as its system VDR homodimer (NR concentration 270 nM). Described as above. Summed up:
as §1
In turn, ACTAGCAGGCCACGGGTCACTCAAGATTAGTCCG displayed a PBM binding z-score of 0.215.
The same measure, in the same setting: the figure for CCGACTGGGGCAAAGGTGACCATACTCAGTACGA is -0.471.
The same measure, in the same setting: as for TGAATGAGGCTAAAGATCAGGGAACGTGGCGTCG, the figure is -0.642; as for TCTTGCAGATCAACAGGAGGTTAAGAAAGATCGA, -0.1.
As for TAGCCTAGGTCACGCGGGCCAGTATAGTGTCGGC, the PBM binding z-score stood at 0.563.
Same read-out and setting: as for GATACAGGGTCAAGGCCAGAGTGCGCGTATTGAT, the figure is 2.96; as for TCATAGAGGTAAATGCTAGGTGAAAGTCCGATCT, -0.248.
On the same count and under the same terms, the figure for TCTCGGAGGATACGAAAGGTCAGAGCTCGACATC is 0.361.
In turn, ATACCAAGGTGATCGTGAGGTAGTTGATACTAAC returned a PBM binding z-score of 0.0713.
Same read-out and setting: the figure for ATCTCTAGGCAAGACTCAGTTCAGTGAAGAACGC is 1.01; for GTACCAAGGTGAGTAGGTCGTTGATGAGTAGGCG it is 0.112.
Same read-out and setting: as for CCTCGGAGGACAACAGGAGGTCAGAGCGGCCAGA, the figure is 1.51.
In the case of TCTGGTAGATCAATAGAGGTTAAGAAAGTGCGCT, the PBM binding z-score was 0.435.
The sequence GCGACTGGGGCAAAGCAGGTTACAATAAGGTTGG showed a PBM binding z-score of -0.351.
Turning to CCGACTGGGGCATAAGGTTACCACAAGCCAGCCC, the PBM binding z-score was 0.195.
On the same count and under the same terms, the figure for ATATGTAGGTTAAGGGTCATACAGGTTGGTTCGC is 4.2; for ACTATTAGTTGACTAAGGGCAACCGATACGACGC it is 0.874.
On the same count and under the same terms, as for TCTTGTAGATCAACACGAGGTTAAGAAAGATCGA, the figure is 0.099; as for TCGAGTAGCTTAGGGGCATTCAGAATGGCGTCGA, 0.282.
TCAATGAGGTTATAAGATCAGGGAACGTTGCAAA returned a PBM binding z-score of 0.536.
Still for that read-out and setting: as for CCTACTGGGCCACGAAAGGTCATTGTTTCAGTGA, the figure is 2.75; as for GATACAGGGCCAGCTAGAGGCCAGAGTATGGAAA, -0.246.
On the same count and under the same terms, the figure for GCTATTAGTTGAAAGGGCAACCTAATGATTCTCG is 0.284; for ATATGTAGGTTATCGGGTCATTCAGTTTGCGCAT it is 4.34; for CGTCCAAGGTCAGAGCGGTCAGTGAATGCCGAGT it is 2.42.
On the same count and under the same terms, the figure for TTACCAAGGTGAGCTGAGGTCGTTGTTCCAACTC is 2.12; for CCAGCCAGGTGAGAAGGTAACTCAGCCTCGATTA it is -0.441; for CCTAGCAGGCCAATCTGGCTCACTCAAGGCTTGA it is -1.02.
As for CTTTACGGGTCACTCCAGGTTATAGCATCGGAGT, the PBM binding z-score came out at 1.88.
The sequence CAAACTCGGTCACGAAAGGTCAAAGTCGAATGAC had a PBM binding z-score of 3.28.
Same read-out and setting: the figure for CTCGAAAAGTCGGTTGAGGTGAGTATACGGATAA is -0.144; for CGGCCAAGGTCAGAGAGGTCAGTGAATGCCGAGT it is 5.9; for CCTACTGGGCCAAGGTGATTGATCAGTCAAAGCA it is -0.782.
Still for that read-out and setting: the figure for TATACAGGGTCAAAGGCCAGACTACGAATGTCGA is 2.33; for ATAATGAGGTTATTAAGATCAGGGAATTGCGGTC it is 1.8; for GCTGCTAGGTAAACTGATGGTCAGCTAAAGCTCG it is -0.973.
On the same count and under the same terms, as for AGAATGAGGTTATTAAGACCAGGGAATTGCGGTC, the figure is 0.915; as for ATCTCCAGGTAAGACTCAGTTCAGTGAAGAACGC, 1.27.
CCAGACAGGTGAAAGGTAATTCAGTCTGGTACGC returned a PBM binding z-score of -0.314.
CTAACTAGGTCAAGAGGTCAAAGTCCGCTTCCCG: the PBM binding z-score stood at 4.55.

The values above are taken from the supplement of paper PMC6555819.
